The record followed here is PubChem BioAssay (NCI).

Among the test systems are DU-145 prostate; K-562 leukemia; MALME-3M melanoma; MDA-MB-231 breast; RXF 393 renal; SF-268 CNS; SF-295 CNS; SF-539 CNS; UACC-257 melanoma; M14 melanoma; HCT-15 colon; SNB-75 CNS; SNB-19 CNS; U251 CNS; PC-3 prostate; SK-MEL-5 melanoma; UACC-62 melanoma; LOX IMVI melanoma; SK-MEL-28 melanoma; HT29 colon.
Experiment in all cases: NCI-60 one-dose screen, 48 h (100 = growth as untreated, 0 = no growth, -100 = all killed)
What all share (details): 10 µM unless noted

This is part of a sample that, as a whole, favours compounds with a hit. Of some 83,000 tested, about 20% had one in any assay.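 Each cell line was grown in a 96-well plate and treated with one concentration of compound for 48 hours. Values below 10 were considered active.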 Values without a mark were called inactive. Activity calls are given as the source filed them.

`Cc1cc(Cl)ccc1NS(=O)(=O)c1ccc(-c2cnc(C3CC3)o2)cc1`: the growth was 21% in the test on DU-145 prostate; 9.89% (active) in the test with K-562 leukemia; 68% in the test on MALME-3M melanoma; 26.2% with MDA-MB-231 breast; 16.2% in the test with RXF 393 renal; 47% in the test on SF-268 CNS. Also, the growth with SF-295 CNS is 16.9%; with SF-539 CNS, -19.1% (active); in the test with UACC-257 melanoma it was 69.4%; with M14 melanoma, 10.2%; with HCT-15 colon it was 14.1%; with SNB-75 CNS, -2.31% (active). Further, the growth in the test on SNB-19 CNS is 22.8%; in the test on U251 CNS it was 24.8%; in the test with PC-3 prostate, 26.6%; in the test with SK-MEL-5 melanoma, 20.4%; in the test with UACC-62 melanoma, 26.7%; in the test on LOX IMVI melanoma, 22.4%. In the test with SK-MEL-28 melanoma, the growth is 49.1%.
Turning to `COc1ccc(-c2c(C(=O)NS(C)(=O)=O)n(Cc3cccc(C(F)(F)F)c3)c3ccccc23)cc1`, the growth with DU-145 prostate was 100%; with K-562 leukemia it was 87.7%; in the test with MALME-3M melanoma, 76.8%; with MDA-MB-231 breast, 95.5%; in the test with RXF 393 renal, 111%; with SF-268 CNS, 95%. Also, the growth in the test on SF-295 CNS is 89.8%; in the test with SF-539 CNS, 98.3%; in the test with UACC-257 melanoma, 95.2%; in the test with M14 melanoma it was 94.6%; in the test on HCT-15 colon it was 79.3%; with SNB-75 CNS it was 85.1%. Moreover, the growth in the test with SNB-19 CNS was 93.2%; with U251 CNS it was 91%; in the test on PC-3 prostate, 70.7%; in the test on SK-MEL-5 melanoma, 83%; in the test on UACC-62 melanoma it was 88.4%; with LOX IMVI melanoma it was 89.7%. In addition, the growth in the test on SK-MEL-28 melanoma was 99.1%.
For the compound `CCCCCCCCCCCCCCCCCCOc1ccccc1CCCOP(=O)(O)OCC[N+](C)(C)C`, the growth in the test on DU-145 prostate is 75%; in the test with K-562 leukemia, 69.2%; with MALME-3M melanoma, 89.5%; in the test on MDA-MB-231 breast, 78.2%; in the test with RXF 393 renal, 11.1%; in the test on SF-268 CNS, 62.5%. For the same compound, the growth is 52.4% with SF-295 CNS; 91.4% in the test with SF-539 CNS; 88% in the test on UACC-257 melanoma; 77.7% with M14 melanoma; 51.3% in the test on HCT-15 colon; 83.3% with SNB-75 CNS. In addition, the growth was 33.7% in the test with SNB-19 CNS; 39.4% with U251 CNS; 0.281% (active) with PC-3 prostate; 80.9% in the test with SK-MEL-5 melanoma; 55.7% in the test on UACC-62 melanoma; 58.1% with LOX IMVI melanoma. Besides, in the test on SK-MEL-28 melanoma, the growth was 93.1%.
`CCN1C(=O)N(CC)C2Nn3c(s/c(=C\c4ccc([N+](=O)[O-])cc4)c3=O)=NC21` (stereo unspecified): the growth was 91.8% in the test on DU-145 prostate; 29.4% with K-562 leukemia; 70.3% in the test on MALME-3M melanoma; 47.8% with MDA-MB-231 breast; 103% with RXF 393 renal; 90% in the test with SF-268 CNS. Besides, the growth in the test on SF-295 CNS is 93.9%; in the test with SF-539 CNS, 94.3%; in the test with UACC-257 melanoma, 43.4%; in the test on M14 melanoma, 48%; in the test on HCT-15 colon, 61.6%; with SNB-75 CNS it was 82%. Moreover, the growth was 89.3% with SNB-19 CNS; 80.3% in the test with U251 CNS; 16% in the test on PC-3 prostate; 93.4% in the test on SK-MEL-5 melanoma; 75.6% with UACC-62 melanoma; 94.2% with LOX IMVI melanoma. In the test on SK-MEL-28 melanoma, the growth was 78.4%.
For `O=C(/C=C/c1sc(Cl)nc1Cl)c1ccc(Br)cc1`, the growth with DU-145 prostate was 98.6%; with K-562 leukemia, 9.52% (active); with MALME-3M melanoma, 83.6%; in the test with MDA-MB-231 breast, 90.4%; in the test with RXF 393 renal, 85.5%; in the test on SF-268 CNS it was 94.1%. Further, the growth was 95.9% in the test on SF-295 CNS; 71.1% in the test on SF-539 CNS; 98.3% in the test on UACC-257 melanoma; 67.8% in the test on M14 melanoma; 32.4% in the test with HCT-15 colon; 95% with SNB-75 CNS. Moreover, the growth with SNB-19 CNS is 90.6%; with U251 CNS it was 60.1%; in the test with PC-3 prostate, 95.5%; in the test with SK-MEL-5 melanoma it was 89.2%; in the test with UACC-62 melanoma it was 95.3%; with LOX IMVI melanoma it was 5.31% (active). In addition, the growth in the test with SK-MEL-28 melanoma was 100%.
For `C=C(C)[C@@H]1CC[C@]2(N=C=O)CC[C@]3(C)[C@H](CC[C@@H]4[C@@]5(C)Cc6c([nH]c7ccccc67)C(C)(C)[C@@H]5CC[C@]43C)[C@@H]12`, the growth is 63.2% in the test on DU-145 prostate; 3.74% (active) in the test with K-562 leukemia; 101% in the test with MALME-3M melanoma; 68.4% in the test on MDA-MB-231 breast; 81.6% with RXF 393 renal; 80.7% in the test on SF-268 CNS. Moreover, the growth in the test on SF-295 CNS was 111%; with SF-539 CNS, 89.3%; in the test with UACC-257 melanoma it was 109%; in the test on HCT-15 colon it was 47%; with HT29 colon, 98.5%; in the test with SNB-75 CNS, 79.8%. Also, the growth in the test on SNB-19 CNS was 91.4%; in the test with U251 CNS, 65.4%; with PC-3 prostate it was 40.3%; in the test with SK-MEL-5 melanoma it was 101%; in the test on UACC-62 melanoma it was 101%; with LOX IMVI melanoma it was 87.7%. In addition, the growth in the test with SK-MEL-28 melanoma was 106%.
For the compound `CCc1ccc(Oc2c(-c3ccc(OCc4ccc(Cl)cc4)cc3O)nn(C)c2C(F)(F)F)cc1`, the growth with DU-145 prostate was 15%; in the test on K-562 leukemia, 2.43% (active); in the test on MALME-3M melanoma it was -27.6% (active); in the test on MDA-MB-231 breast, -55.7% (active); with RXF 393 renal, -43.3% (active); in the test with SF-268 CNS, 12.6%. Further, the growth was -11.1% (active) with SF-295 CNS; 2.68% (active) with SF-539 CNS; -18.3% (active) with UACC-257 melanoma; 4.91% (active) in the test with HCT-15 colon; -11.1% (active) in the test with HT29 colon; -0.904% (active) in the test on SNB-75 CNS. Moreover, the growth in the test with SNB-19 CNS was 18.2%; with U251 CNS, 1.22% (active); with PC-3 prostate, -6.54% (active); in the test on SK-MEL-5 melanoma, -76.4% (active); in the test with UACC-62 melanoma, -2.19% (active); with LOX IMVI melanoma, -24.6% (active). Moreover, the growth in the test on SK-MEL-28 melanoma is 20.1%.
For the compound `Cc1cc(O)c(C2=NN(c3ccc(S(N)(=O)=O)cc3)C(/C=C/c3ccccc3)C2)cc1Cl` (stereo unspecified), the growth in the test on DU-145 prostate is 36.4%; in the test with K-562 leukemia, 31.2%; in the test with MALME-3M melanoma, 24.6%; in the test with MDA-MB-231 breast it was 47.7%; in the test with RXF 393 renal, 30%; in the test with SF-268 CNS, 24.1%. The growth was 38.5% with SF-295 CNS; 13.4% in the test on SF-539 CNS; 64.6% with UACC-257 melanoma; 29.8% with M14 melanoma; 85.7% in the test on HCT-15 colon; 51.3% in the test with SNB-75 CNS. Moreover, the growth with SNB-19 CNS is 66.4%; in the test on U251 CNS, 22.5%; in the test with PC-3 prostate, 32.6%; in the test on SK-MEL-5 melanoma it was 19.1%; in the test on UACC-62 melanoma, -10.9% (active); in the test with SK-MEL-28 melanoma, 23.9%.
